For 36 molecules, Potency results are on record in PubChem BioAssay (Tox21).

SMILES strings stand for the structures. Where “and” joins values, the source holds several entries; their conditions need not be identical. Equal values may be shown once. Inconclusive results are not listed. Where a call stands in place of a potency, no number is given. Some structures have more than one record in an assay (separate samples or runs), and their calls can disagree. Calls of active or inactive are those of the source. The call rests on the fitted dose curve; in most records, active means well fitted cell-killing curve with a large enough effect in the repeat runs; inconclusive means weak or mixed curves, or effect the other way; inactive means flat fitted curve, though single readings scatter. Residues, ends and D or L forms follow the SMILES beside them.
Potency means the concentration at half of the fitted maximal effect.

A short description of the assay: Human pregnane X receptor (PXR) small molecule agonists, qHTS cell viability counter screen (AID 1346977). Further: nearly all actives have a fitted effect of over 50% in size. The settings on record: PXR-Luc HepG2 viability, CellTiter-Fluor, 24 h; series mostly up to 92.4 µM. The procedure, abridged: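 In each well, the PXR reporter HepG2 line was checked for viability: CellTiter-Fluor reagent added 23hr post-dosing, fluorescence read after 1hr incubation at 37C.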
For `NC(N)=O`, the Potency was 14.1 µM (active) and inactive. As for `O=C(c1ccccc1)C(O)c1ccccc1` (stereo unspecified), the entry is “inactive”. As to `CCCCOC(=O)CC(CC(=O)OCCCC)(OC(C)=O)C(=O)OCCCC`, the Potency entry was “inactive”.

For `O=C(O)CCCCC(=O)O`, the Potency entry was “inactive”. As for `CCCC(O)C(CC)CO` (stereo unspecified), the entry is “inactive”; as for `COC(=O)[C@H](Cc1ccccc1)NC(=O)[C@@H](N)CC(=O)O` (H-Asp-Phe-OMe), “inactive”. As for `CCOc1ccc(NC(=O)CC(C)O)cc1` (stereo unspecified), the entry is “inactive”; as for `O=c1ccc2ccccc2o1`, “inactive”; as for `CC(O)C(=O)O` (stereo unspecified), “inactive”. As for `CC(O)CN(CCN(CC(C)O)CC(C)O)CC(C)O` (stereo unspecified), the Potency entry is “inactive”. As for `C[C@]12C=CC(=O)C=C1CC[C@@H]1[C@@H]2[C@@H](O)C[C@@]2(C)[C@H]1CC[C@]2(O)C(=O)CO`, the entry is “inactive”; as for `CC(C)(Oc1ccc(C2CC2(Cl)Cl)cc1)C(=O)O` (stereo unspecified), “inactive”; as for `Oc1ccc(/C=C/c2cc(O)cc(O)c2)cc1`, “inactive”. Regarding `O=c1cc[nH]c(=S)[nH]1`, the Potency result is “inactive”.

For `c1ccc2[nH]ccc2c1`, the Potency is 17.8 µM (active) and inactive. In the case of `Cc1cc(=O)[nH]c(=S)[nH]1`, the Potency entry was “inactive”. As for `O=C(O)CCC(=O)O`, the entry is “inactive”; as for `CC(O)CO` (stereo unspecified), “inactive”; as for `O=C1CN(/N=C/c2ccc([N+](=O)[O-])o2)C(=O)N1`, 27.2 µM (active) and 68.6 µM (active) and 26.6 µM (active). As for `O=C(O)c1cc(N=Nc2ccc(S(=O)(=O)Nc3ccccn3)cc2)ccc1O`, the figure is 39.8 µM (active). For the molecule `O=C(O)C(=O)O`, the Potency entry was “inactive”. As for `Cc1cn([C@H]2C[C@H](N=[N+]=[N-])[C@@H](CO)O2)c(=O)[nH]c1=O`, the figure is 70.8 µM (active) and inactive. On to `O=C(c1ccccc1)c1ccccc1`, for which the Potency result is “inactive”. As for `CC1(C)[C@@H]2CC[C@@]1(C)C(=O)C2`, the Potency result is “inactive”. As for `O=NO`, the Potency result was “inactive”.

Turning to `Nc1ccc(C(=O)O)cc1`, the Potency entry was “inactive”.

In the case of `CC(=O)OCC(COC(C)=O)OC(C)=O`, the Potency result is “inactive”.

Take `Cc1ccccc1C(OCCN(C)C)c1ccccc1` (stereo unspecified): the Potency result is “inactive”. For the molecule `C/C=C/c1ccc(OC)cc1`, the Potency entry was “inactive”.

As to `CC(C)[C@@H]1CC[C@@H](C)C[C@H]1O`, the Potency result is “inactive”. As for `CCCC(CCC)C(=O)O`, the entry is “inactive”; as for `O=C(O)c1cccnc1`, “inactive”. Take `NNC(=O)c1ccncc1`: the Potency entry is “inactive”. Turning to `CCCCCCCCCCCCCCCC(=O)O`, the Potency result is “inactive”. As for `CCCCC(CC)COC(=O)/C=C/c1ccc(OC)cc1` (stereo unspecified), the entry is “inactive”; as for `NC(=O)c1ccccc1O`, “inactive”.
